In the library only some 2.9% were active in any assay of this set; here they are far more common.
dFosB act: activators of mouse delta FosB homodimer; P13346; purified delta FosB, TAMRA-CDK5 oligo fluorescence polarization; percent of positive-control signal above neutral wells; activation, % at 25 µM; 340,000 compounds, 0.99% hits;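 active = mean activation above about 17%, with every replicate also reaching it, limit read from the data, passing the limit was not always enough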
Target sequence (P13346 whole entry, looked up): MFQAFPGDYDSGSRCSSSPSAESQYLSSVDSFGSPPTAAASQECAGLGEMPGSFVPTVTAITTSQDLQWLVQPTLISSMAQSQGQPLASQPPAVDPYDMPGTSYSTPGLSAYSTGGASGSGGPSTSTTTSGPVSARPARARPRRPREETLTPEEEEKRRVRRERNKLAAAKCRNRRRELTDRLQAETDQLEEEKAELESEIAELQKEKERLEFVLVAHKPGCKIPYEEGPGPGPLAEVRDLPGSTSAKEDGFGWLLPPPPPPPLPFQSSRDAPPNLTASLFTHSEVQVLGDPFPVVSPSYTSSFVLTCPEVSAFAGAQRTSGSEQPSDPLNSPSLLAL
MEKK2 mut-MEK5: signal of MEK5 binding to mutant human MEKK2 PB1 domain; bead flow cytometry, Alexa488-MEK5 binding to MEKK2 mutant; percent response, % at 10 µM; 290,000 compounds, 0.35% hits; AID 1530; in the data active = percent response above about 24%, passing the limit was not always enough
DNA FID counter: displaces DNA intercalator in HCV helicase counter-screen; DNA fluorescent intercalator displacement, fluorescence; 290,000 compounds, 0.17% hits; inhibition, % at 7.9 µM; in the data active = inhibition above about 37%;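 note: higher means more ethidium bromide displaced from hairpin DNA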
MEKK2wt PB1 HTS: raises or lowers MEK5 binding to wildtype human MEKK2 PB1 domain; bead flow cytometry, Alexa488-MEK5 binding to MEKK2 WT; actives lie on both sides; Q9Y2U5; binding response (% of control), % at 10 µM; 290,000 compounds, 1.1% hits; in the data active = binding response below about 67% or above about 130%
MEKK3 PB1 HTS: MEKK3-MEK5 PB1 interaction, increase or decrease; 290,000 compounds, 1.4% hits; binding response (% of control), % at 10 µM; Q99759; bead-based flow cytometry, Alexa488-MEK5 binding to MEKK3; actives lie on both sides; 0 = blocked by unlabeled MEK5, 100 = vehicle; AID 1529;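 active = binding response more than 3 SD above or below the average of its plate-row segment, actives on both sides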;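 note: Alexa488 bead fluorescence after subtracting the streptavidin-only scavenger bead signal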
MEKK2wt confirm: raises or lowers MEK5 binding to wildtype human MEKK2, retest | bead flow cytometry, Alexa488-MEK5 binding to MEKK2 WT; actives lie on both sides | AID 1892 | binding response (% of control), % at 10 µM | shares compounds with MEKK3 PB1 HTS | 5,900 compounds, 2.4% hits; in the data active = binding response below about 16% or above about 210%; inactive = in between
MEKK2mut confirm: signal of MEK5 binding to mutant human MEKK2, retest; percent response, % at 10 µM; bead flow cytometry, Alexa488-MEK5 binding to MEKK2 mutant; 5,900 compounds, 2% hits; AID 1893; shares compounds with MEKK3 PB1 HTS; in the data active = percent response mostly above about 71%, no sharp cut-off; inactive = mostly below about 38%;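 note: higher means compound restores mutant binding toward wildtype level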
MEKK3-MEK5 inh: MEKK3-MEK5 PB1 inhibition, single concentration confirmation. shares compounds with MEKK3 PB1 HTS. bead flow cytometry, Alexa488-MEK5 binding to MEKK3; active compounds read low. binding response (% of control), % at 10 µM. 5,900 compounds, 1.8% hits. AID 1894;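 active = binding response below 72% of control, or above a set upper limit, though filed actives all read lower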;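 note: lower values mean stronger disruption of MEK5 binding to MEKK3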
A number is an active result; – = inactive; · = no result shown; ! = not confirmed by another sample; [ ] = dose if it differs, or a comment.

SMILES	dFosB act	MEKK2 mut-MEK5	DNA FID counter	MEKK2wt PB1 HTS	MEKK3 PB1 HTS	MEKK2wt confirm	MEKK2mut confirm	MEKK3-MEK5 inh
COC(=O)c1cccnc1-n1c(=O)c2cccnc2n(Cc2cccc(C(F)(F)F)c2)c1=O	–	–	–	–	–	·	·	·
Cc1nc2c3cc(F)ccc3n(Cc3ccccc3)c2s1	–	–	–	–	155.0	–	–	–
O=C(CN1C(=O)NC2(CCCC2)C1=O)Nc1cc(Cl)ccc1N1CCCCC1	–	–	–	–	–	·	·	·
CCOC(=O)c1c(CSc2ccc(CC)cc2)oc2ccc(O)c(CN(C)C)c12	–	36	–	153	–	–	–	–
CN(C)S(=O)(=O)c1ccc(NC(=O)COC(=O)CC2CC3CCC2C3)cc1 (stereo unspecified)	–	–	–	–	–	·	·	·
Cc1ccc(C)c(-n2c(SCC(=O)Nc3nonc3C)nnc2-c2ccoc2C)c1	–	–	–	–	–	·	·	·
Cc1ccc(S(=O)(=O)n2[nH]c(=O)cc2NC(=O)c2cccs2)cc1	·	–	–	-4.0[inhibitor]	1.0[inhibitor]	–	–	–
C#CCOCCOCCOCCNc1nc(N2CCN(C(=O)C(Cc3ccc(O)cc3)n3cc(C(N)CC(C)C)nn3)CC2)nc(N2CCN(C(=O)C(Cc3cc4ccccc4[nH]3)n3cc(C(N)Cc4ccc(O)cc4)nn3)CC2)n1 (stereo unspecified)	·	112	40	258	–	221	86	–
CC(C)(C)NC(=O)Cn1c(-c2nonc2N)nc2ccccc21	–	–	–	–	–	·	·	·
OC1CCCN(Cc2ccc3ccc4cccc5ccc2c3c45)C1 (stereo unspecified)	68	–	–	140	–	–	–	–
Cc1cc(F)ccc1S(=O)(=O)Nc1ccccc1C(=O)Nc1ccccc1-c1nc2ccccc2[nH]1	–	–	–	–	134	–	–	–
COc1ccc(/C=C2/SC(=O)N(CCC(=O)Nc3ccc(C)cc3)C2=O)cc1OC	·	–	–	–	–	·	·	·
CN[C@H]1CC[C@@H](c2ccc(Cl)c(Cl)c2)c2ccccc21	–	–	·	176.0!	–	–	–	–
O=C(Nc1c2c(nn1-c1ccccc1)CS(=O)(=O)C2)c1cccs1	–	–	–	–	–	·	·	·
C=CCn1c(SC(C)C(=O)NCc2ccc3c(c2)OCO3)nc2scc(-c3ccccc3)c2c1=O (stereo unspecified)	–	–	–	–	–	·	·	·
Cc1cc(N2CCN(C)CC2)ccc1NC(=O)c1cccc(S(=O)(=O)N2CCc3ccccc3C2)c1	–	–	–	195.0	–	–	–	–
Cc1ccc(CN2CCN(/N=C/c3ccc(C)s3)CC2)cc1	–	–	–	–	–	·	·	·
Cc1ccccc1NC(=O)CN1C(=O)c2cccnc2Oc2ccc(Cl)cc21	–	–	–	–	–	·	·	·
Cc1ccc(C)c(NC(=S)N=Nc2c(O)n(C)c3ccc(S(=O)(=O)N4CCOCC4)cc23)c1	–	–	–	–	62.0[inhibitor]	–	–	–
Brc1ccc(CNc2ccc3ncccc3c2)cc1	–	–	–	–	–	·	·	·
COc1ccc(/C=C(\NC(=O)c2ccc(OC)c(OC)c2)C(=O)N2CCN(C)CC2)cc1	–	–	–	–	–	·	·	·
CC(=O)OC1OCCOC1NC(=S)Nc1cccc(C(F)(F)F)c1 (stereo unspecified)	–	–	–	–	–	·	·	·
COc1ccc(C(=O)N2CCc3ccccc32)cc1	–	–	–	–	122	–	–	–
CCCCCCOc1ccc(/C(C)=N/NC2=NCCN2)cc1[N+](=O)[O-]	55	–	–	203	–	226	–	–
c1ccc(-c2cc3cc4c(cc3cn2)OCO4)cc1	–	·	·	·	·	·	·	·
SMILES	dFosB act	MEKK2 mut-MEK5	DNA FID counter	MEKK2wt PB1 HTS	MEKK3 PB1 HTS	MEKK2wt confirm	MEKK2mut confirm	MEKK3-MEK5 inh
CCOc1ccc2[nH]c3c(N4CCc5ccccc5C4)ncnc3c2c1	·	–	–	187.0	–	–	–	–
CCCS(=O)(=O)N1CCC(C(=O)NCCCOCC)CC1	–	–	–	–	–	·	·	·
Cc1ccc(NC(=O)COC(=O)CC2CCCC2)cc1Cl	–	–	–	–	70.0[inhibitor]	–	–	–
CN1CCN(c2ccc(Cl)cc2NC(=O)/C=C/c2ccc(F)cc2)CC1	–	51.0	–	195.0	–	–	–	–
CCN(CC)CCCNC(=O)Cn1cnc2sc(C)c(S(=O)(=O)N3CCC(C)CC3)c2c1=O	–	–	–	–	–	·	·	·
Cc1ccc(CN2CCNC(=O)C2CC(=O)NC2CCCCCC2)cc1 (stereo unspecified)	–	24	–	–	–	–	–	–
CC1CCCN(C(=O)CCNS(=O)(=O)c2ccc3c(c2)oc(=O)n3C)C1 (stereo unspecified)	–	–	–	–	–	·	·	·
COc1ccc(C(CC(=O)N2CCCCC2)c2c(OC)cc(OC)c3ccc(=O)oc23)cc1 (stereo unspecified)	–	–	·	–	–	·	·	·
O=C(O)CSc1nc(SCc2ccccc2Cl)nc2c1CCCC2	–	–	–	–	122.0	–	–	–
COc1cc(S(=O)(=O)n2nc(C)cc2C)c(OC)cc1Cl	–	–	–	-2.0[inhibitor]	2.0[inhibitor]	–	–	–
NCCNC(=O)Cn1c(=O)c2c3c(sc2n(Cc2ccccc2)c1=O)CCCC3	–	–	–	–	–	·	·	·
COc1cc(CN(C)CC2CCCN(CCc3cccc(C(F)(F)F)c3)C2)ccc1O (stereo unspecified)	–	28.0	–	156.0	–	–	–	–
O=C(COC(=O)/C=C/c1cccc(Br)c1)NCc1ccco1	–	·	·	·	·	·	·	·
CCOC(=O)Cc1csc(NC(=O)Cc2ccc(Br)cc2)n1	–	–	–	–	–	·	·	·
Cc1cccc(CN2C(=O)c3ccccc3Sc3ccc(C(=O)NCCCN4CCOCC4)cc32)c1	–	–	–	–	–	·	·	·
COc1ccc(C2NN=C(c3c[nH]c4ccccc34)C2O)cc1 (stereo unspecified)	–	213	–	55	–	–	–	–
CN1CCN(c2ccc(NC(=O)COc3cccc4ccccc34)cc2)CC1	–	–	–	–	–	·	·	·
CN(C)CCCN1c2ccc([N+](=O)[O-])cc2CCc2cc([N+](=O)[O-])ccc21	–	–	·	150	–	–	–	–
CC(=O)N1N=C(c2ccccc2)CC1c1cn(C)c2ccccc12 (stereo unspecified)	–	–	–	–	157.0	–	–	–
COc1ccc(CCN=C(N)NS(=O)(=O)c2ccc(C)c(C)c2)cc1	–	–	–	–	–	·	·	·
C=CC[C@H]1CC(C)=C[C@H](CC=C)N1	–	195.0	–	203.0	–	–	–	–
O=C(CSc1nc2nc3c(cc2c(=O)n1-c1ccccc1)CCCC3)Nc1ccccc1	–	–	–	–	131	–	–	–

Source: PubChem BioAssay (several laboratories)
